# High-throughput results deposited in PubChem by several laboratories.
# Hits are enriched below; roughly 5.7% of the tested compounds scored in any of these assays.
# FAS-TE inh: FAS thioesterase domain inhibitors, primary screen, biochemical, fluorescence intensity, uHTS | Fatty acid synthase (Homo sapiens), P49327 | recombinant FAS-TE, OMFH fluorogenic substrate, fluorescence endpoint | inhibition, % at 15 µM | actives 0.67% (n = 360,000) | AID 602261, 2012;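 active = compounds whose normalised, plate-corrected inhibition of enzyme fluorescence in the single-dose primary screen is 50% or more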;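 note: 0% = DMSO with enzyme and 100% = substrate without enzyme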
# Target sequence (P49327 whole entry, looked up, the tested form may be a part): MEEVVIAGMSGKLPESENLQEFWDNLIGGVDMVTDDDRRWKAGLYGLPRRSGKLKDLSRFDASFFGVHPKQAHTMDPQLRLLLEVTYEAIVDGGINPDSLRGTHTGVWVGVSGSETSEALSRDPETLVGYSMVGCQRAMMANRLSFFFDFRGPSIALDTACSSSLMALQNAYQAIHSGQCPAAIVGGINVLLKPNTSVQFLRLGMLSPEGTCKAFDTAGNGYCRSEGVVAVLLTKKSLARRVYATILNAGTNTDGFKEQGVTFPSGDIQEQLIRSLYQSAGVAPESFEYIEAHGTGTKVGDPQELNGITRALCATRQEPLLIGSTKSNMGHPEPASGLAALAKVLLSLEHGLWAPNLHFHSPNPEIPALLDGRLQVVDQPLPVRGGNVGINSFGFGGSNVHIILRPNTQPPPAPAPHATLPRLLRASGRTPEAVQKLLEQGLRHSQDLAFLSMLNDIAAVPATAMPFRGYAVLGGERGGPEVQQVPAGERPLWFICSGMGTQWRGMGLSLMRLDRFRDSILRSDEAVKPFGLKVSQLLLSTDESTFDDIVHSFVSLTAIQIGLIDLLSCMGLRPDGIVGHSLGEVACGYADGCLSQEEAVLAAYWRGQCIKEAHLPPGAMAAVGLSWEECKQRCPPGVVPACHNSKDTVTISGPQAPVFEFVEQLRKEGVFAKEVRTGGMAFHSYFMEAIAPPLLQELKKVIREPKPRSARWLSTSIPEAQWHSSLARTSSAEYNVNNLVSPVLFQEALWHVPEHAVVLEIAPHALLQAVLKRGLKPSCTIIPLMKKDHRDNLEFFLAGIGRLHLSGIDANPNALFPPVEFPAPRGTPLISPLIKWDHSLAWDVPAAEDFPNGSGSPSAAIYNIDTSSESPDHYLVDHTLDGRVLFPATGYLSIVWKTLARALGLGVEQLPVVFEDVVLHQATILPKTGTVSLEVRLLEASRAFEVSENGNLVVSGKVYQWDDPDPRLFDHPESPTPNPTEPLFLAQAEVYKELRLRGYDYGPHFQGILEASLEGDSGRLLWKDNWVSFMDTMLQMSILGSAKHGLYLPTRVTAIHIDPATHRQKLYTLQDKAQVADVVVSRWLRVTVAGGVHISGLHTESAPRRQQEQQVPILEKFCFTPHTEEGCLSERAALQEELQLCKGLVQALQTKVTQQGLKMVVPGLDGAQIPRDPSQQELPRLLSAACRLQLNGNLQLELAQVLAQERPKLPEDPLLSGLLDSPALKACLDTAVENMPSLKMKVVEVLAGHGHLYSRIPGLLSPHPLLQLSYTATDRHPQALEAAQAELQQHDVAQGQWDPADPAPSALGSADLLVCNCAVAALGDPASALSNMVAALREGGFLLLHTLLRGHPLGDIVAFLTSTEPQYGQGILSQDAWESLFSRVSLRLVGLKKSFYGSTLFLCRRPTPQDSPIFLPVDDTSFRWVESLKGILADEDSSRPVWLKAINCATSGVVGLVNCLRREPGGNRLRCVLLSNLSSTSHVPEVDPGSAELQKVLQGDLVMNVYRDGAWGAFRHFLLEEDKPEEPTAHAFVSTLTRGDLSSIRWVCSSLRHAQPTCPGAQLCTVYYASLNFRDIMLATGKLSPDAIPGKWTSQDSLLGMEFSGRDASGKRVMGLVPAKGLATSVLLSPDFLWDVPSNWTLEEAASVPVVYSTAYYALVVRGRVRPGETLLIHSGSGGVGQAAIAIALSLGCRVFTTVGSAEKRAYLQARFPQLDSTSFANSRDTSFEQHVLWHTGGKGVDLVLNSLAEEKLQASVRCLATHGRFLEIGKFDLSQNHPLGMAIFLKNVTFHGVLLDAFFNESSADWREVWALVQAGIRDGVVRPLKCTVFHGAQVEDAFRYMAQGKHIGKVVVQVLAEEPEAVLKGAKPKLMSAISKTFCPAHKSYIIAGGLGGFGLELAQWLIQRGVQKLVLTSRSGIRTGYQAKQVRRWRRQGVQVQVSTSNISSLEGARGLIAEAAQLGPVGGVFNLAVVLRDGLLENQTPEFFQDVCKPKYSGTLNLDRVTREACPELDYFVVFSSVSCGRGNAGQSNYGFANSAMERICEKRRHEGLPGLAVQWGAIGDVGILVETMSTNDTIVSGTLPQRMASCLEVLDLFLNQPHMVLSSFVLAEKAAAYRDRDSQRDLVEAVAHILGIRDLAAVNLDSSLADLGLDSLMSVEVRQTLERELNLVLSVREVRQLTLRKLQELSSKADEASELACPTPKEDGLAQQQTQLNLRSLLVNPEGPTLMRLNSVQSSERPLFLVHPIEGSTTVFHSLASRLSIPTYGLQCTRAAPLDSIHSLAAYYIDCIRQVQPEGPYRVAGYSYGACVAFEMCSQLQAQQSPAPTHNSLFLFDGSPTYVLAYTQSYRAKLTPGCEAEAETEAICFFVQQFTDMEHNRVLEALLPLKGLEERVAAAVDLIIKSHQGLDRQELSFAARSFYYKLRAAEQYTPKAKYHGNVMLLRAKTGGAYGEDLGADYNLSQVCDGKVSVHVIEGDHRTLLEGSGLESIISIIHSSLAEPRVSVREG
# MPTP inh: mitochondrial permeability transition pore inhibitors, primary screen, biochemical, isolated mouse mitochondria, absorbance | inhibition, % at 10 µM | Ca2+ swelling absorbance, 30 min | actives 1.4% (n = 360,000);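 active = inhibition of 50% or more, scaled per plate between neutral and stimulator controls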;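 note: 0% = DMSO wells given calcium and 100% = 1 mM EGTA wells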
# rCAG binder: binders of r(CAG) RNA repeats, primary screen, biochemical, fluorescence. r(CAG) RNA repeat, TO-PRO-1 dye displacement fluorescence. inhibition, % at 3 µM. actives 1.3% (n = 370,000). AID 651821, 2012;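 active = inhibition above the plate cutoff, the mean of all test compounds on that plate plus 3 SD, cut at about 35% in these data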;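 note: 0% = DMSO alone and 100% = 100 µM mitoxantrone as full dye displacement; higher means more dye released from RNA so lower well fluorescence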
# Myeloid diff MLP: induction of myeloid progenitor differentiation, primary screen, cell-based, flow cytometry, MLPCN library; ER-HoxA9 myeloid progenitors, lysozyme-GFP differentiation; calls only at 10 µM; actives 1% (n = 360,000); AID 624256, 2012;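 active = normalized GFP-positive differentiation at or above the plate's own cutoff, the solvent-only control mean plus 3 SD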;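 note: cells exposed to compound for four days before flow analysis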
# NR3A LBD binder: binders of NR3A ligand-binding domain, primary screen, biophysical, differential scanning fluorimetry, uHTS; NR3A LBD differential scanning fluorimetry, Tm shift; 0% = protein alone, 100% = glycine-bound protein; actives 2.5% (n = 340,000); Tm shift relative to glycine control, % at 25 µM; Glutamate receptor ionotropic, NMDA 3A (GRIN3A) ligand-binding domain; AID 1259313, 2017;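 active = melting temperature shift of at least 10% of the positive control shift, at one fixed dose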
# FAS-TE conf: FAS thioesterase domain inhibitors, confirmation, biochemical, fluorescence intensity, single concentration; inhibition, % at 15 µM; AID 624325, 2012; shares compounds with FAS-TE inh; actives 45% (n = 2,300); recombinant FAS-TE, OMFH fluorogenic substrate;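 active = compounds inhibiting the enzyme by at least 50% at 15 µM in any one of the replicates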;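 note: 0% = enzyme with DMSO only and 100% = wells lacking enzyme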
# * marks the source's active call; other numbers are inactive results; i = inactive; ? = inconclusive; · = no result shown; + = active, no number.
SMILES,FAS-TE inh,MPTP inh,rCAG binder,Myeloid diff MLP,NR3A LBD binder,FAS-TE conf
O=C(Nc1ccc(S(=O)(=O)N2CCCC2)cc1)N1c2ccccc2Sc2ccccc21,76*,5,4,i,-1,29
COc1cccc(CNC(=O)CSc2nnc3c(n2)[nH]c2ccc(C)cc23)c1,-4,1,2,i,-2,·
CC(C)NC(=O)C(=O)NNC(=O)CCc1ccccc1,-1,2,-1,i,-1,·
O=C1C=C(c2ccc(Cl)c(C(F)(F)F)c2)C[C@@H](c2ccc3c(c2)OCO3)C1,75*,4,0,i,4,58*
CC(=O)c1ccc(N(C(=O)c2ccco2)C(C(=O)NC2CCCC2)c2ccc(N3CCOCC3)cc2)cc1 (stereo not drawn),55*,4,-3,i,-2,52*
CCOC(=O)CNC(=O)C(Cc1ccc2c(c1)OCO2)NC(C)=O (stereo not drawn),·,·,1,·,·,·
O=C1C(Cc2ccccc2)Nc2ncnc(N3CCN(c4ccccc4)CC3)c2N1Cc1ccc(Cl)cc1 (stereo not drawn),84*,1,3,i,-3,-5
O=C(Nc1ccc(Cl)cc1)c1cccs1,0,0,0,i,2,·
CC(C)(C)c1ccc(C(=O)NCCC(=O)Nc2cc(Cl)ccc2N2CCOCC2)cc1,67*,-2,2,i,-6,67*
COc1cc(OC)c(N(C)C(=O)c2cc3c(s2)-c2ccccc2S(=O)(=O)C3)cc1Cl,54*,0,3,i,1,32
O=C(Cn1cnc2cc([N+](=O)[O-])ccc2c1=O)N(Cc1ccccc1)C1CCS(=O)(=O)C1 (stereo not drawn),57*,-3,6,i,-2,45
Cc1ccccc1-n1c(SCC(=O)N/N=C/c2c(C)nn(-c3ccccc3)c2C)nc2ccccc2c1=O,59*,-1,10,i,20*,16
Cc1nc2cc(C(F)(F)F)ccc2n1CCNc1nc(-c2ccc([N+](=O)[O-])c(Cl)c2)cs1,52*,0,18,i,25*,30
CCCCCN1CCCCC(NC(=O)Cc2ccccc2)C1=O (stereo not drawn),·,·,29,·,·,·
O=C(NC1CC1)c1cc2c(s1)-c1ccccc1OC2,3,0,3,i,-1,·
C=CCN1c2ccccc2[C@]23C[C@@H](C(=O)OC)N(C(=O)NC4CCCC4)C2=NC(C(=O)OC)=C(C(=O)OC)[C@H]13,75*,-2,7,i,2,0
CCN1Cc2c(/C=C/c3ccccc3)nc3ccc(OC)cc3c2N(c2cccc(Cl)c2)C1,77*,-1,10,+,3,85*
N#Cc1cccnc1N1CCN(C(=O)c2cccc3c2C(=O)c2ccc(-c4ccc(Cl)c(C(F)(F)F)c4)cc2S3(=O)=O)CC1,80*,1,·,i,-3,2
CCOC(=O)C1=CCN(S(=O)(=O)c2ccc([N+](=O)[O-])cc2)C1c1ccc(C)cc1 (stereo not drawn),·,·,3,·,·,·
O=C(/C=C/c1ccccc1)c1ccc2c(c1)OCO2,7,-2,0,i,0,·
CC(C)CC1C(=O)N(Cc2cn(Cc3ccco3)nn2)CCS(=O)(=O)N1Cc1ccc(-c2ccncc2)cc1 (stereo not drawn),2,-1,9,i,·,·
COc1cc(S(=O)(=O)Nc2ccc(C)cc2)ccc1N=Cc1c(C)[nH]n(-c2ccccc2)c1=O,55*,-2,21,i,26*,40
O=C1CC(c2ccccc2)CC2=C1C1(CCCC1)N=C(Nc1nc3ccccc3o1)N2 (stereo not drawn),69*,3,17,i,·,10
CN(C(=O)c1cccc(NC(=O)Cc2ccc(NC(=O)C3CCCN(S(=O)(=O)c4cccc([N+](=O)[O-])c4)C3)cc2)c1)C1CCCCC1 (stereo not drawn),73*,2,14,i,10*,16
O=[N+]([O-])c1ccc(O)c(/C=N/Nc2ncnc3c2cnn3-c2ccccc2)c1,56*,19,12,?,-1,28
SMILES,FAS-TE inh,MPTP inh,rCAG binder,Myeloid diff MLP,NR3A LBD binder,FAS-TE conf
COC(=O)c1cc(NC(=O)N2c3ccccc3Sc3ccccc32)cc(C(=O)OC)c1,72*,3,4,i,2,28
C[C@]12C(=O)N(c3ccccc3)C(=O)N1[C@H]1c3ccccc3OC[C@@H]1[C@H]2c1ccccc1,79*,0,0,i,0,12
C=C(C)COc1ccc(-c2[nH]ncc2-c2ccccc2)c(O)c1,-41,5,6,i,2,·
O=C(COc1ccc2c(c1)OCO2)Nc1cccc(F)c1,0,1,-1,i,-34,·
CCCc1cc(C(=O)Nc2cccc([N+](=O)[O-])c2)cs1,52*,42,8,i,-11,41*
COc1ccc(NC(=O)c2cccc(Oc3ccc([N+](=O)[O-])cc3Cl)c2)cc1,52*,38,8,i,-28,9
O=C(O)CC(=O)Nc1cc(Cl)ccc1O,-14,-1,-1,i,2,·
O=C(CN(C(=O)c1cccc([N+](=O)[O-])c1)C1CCCCC1)Nc1ccc(Cl)c([N+](=O)[O-])c1,81*,45,1,i,6,26
CC(C)C(NC(=O)C12CC3CC(CC(C3)C1)C2)C(=O)N/N=C/C1=C(N2CCOCC2)C(=C\c2cccc([N+](=O)[O-])c2)/CC1 (stereo not drawn),64*,-1,-2,i,-12,14
CCCCCC1CC(CC(=O)Nc2ccc([N+](=O)[O-])cc2)C(=O)O1 (stereo not drawn),54*,48,8,i,-1,57*
O=C(C=Cc1cccnc1)c1ccccc1,-2,-2,1,i,0,·
Cc1ccc(S(=O)(=O)Nc2ccc3c(c2)CC(=O)N([C@H](C)CO)C[C@@H](C)[C@H](CN(C)Cc2ccc(-c4ccccc4)cc2)O3)cc1,73*,-1,·,i,-9,23
